A selection: hits, their analogues and other compounds. The true share with any hit is near 1.2%.
RAD54 branch: inhibitors of human RAD54 branch migration | Q92698 | RAD54 Holliday junction branch migration, FAM/BHQ fluorescence | inhibition, % at 10.4 µM | 360,000 tested, 0.14% active;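 active = mean normalized replicate activity at least 40 and at least half of replicates scoring 40 or more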;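 note: 0% = median of neutral control wells and 100% = median of positive control wells; inhibitors cause a drop in the FAM fluorescence signal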
N-glyco inh: N-linked glycosylation inhibition; D54 ERlucT glycosylation luciferase reporter, 24 h; percent of 100 nM tunicamycin response; reporter increase, % at 12.5 µM; 360,000 tested, 0.23% active;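 active = mean luciferase reporter signal, scaled so untreated is 0 and the glycosylation-blocking control 100, at or above a set limit in every replicate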;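 note: luciferase carries N-glycosylation sites so blocking glycosylation raises the light; 0% = median of neutral control wells and 100% = median of 100 nM tunicamycin wells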
MLL AF4-AF9 inh: blocks AF4 peptide binding to human AF9 | P42568 | AlphaScreen, biotin-AF4 peptide binding to FLAG-AF9 | inhibition, % at 10 µM | 350,000 tested, 0.47% active | AID 651704;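 active = every replicate reaching a set inhibition limit, whatever the replicate mean, cut at about 25% in these data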;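 note: 0% = plate neutral control median and 100% = total signal loss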
RAD52 inh: inhibitors of human RAD52 DNA annealing; P43351; 360,000 tested, 0.46% active; inhibition, % at 18.7 µM; recombinant RAD52 DNA annealing, FRET fluorescence;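 active = every replicate showing at least 50% inhibition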
Target sequence (P43351 whole entry, looked up): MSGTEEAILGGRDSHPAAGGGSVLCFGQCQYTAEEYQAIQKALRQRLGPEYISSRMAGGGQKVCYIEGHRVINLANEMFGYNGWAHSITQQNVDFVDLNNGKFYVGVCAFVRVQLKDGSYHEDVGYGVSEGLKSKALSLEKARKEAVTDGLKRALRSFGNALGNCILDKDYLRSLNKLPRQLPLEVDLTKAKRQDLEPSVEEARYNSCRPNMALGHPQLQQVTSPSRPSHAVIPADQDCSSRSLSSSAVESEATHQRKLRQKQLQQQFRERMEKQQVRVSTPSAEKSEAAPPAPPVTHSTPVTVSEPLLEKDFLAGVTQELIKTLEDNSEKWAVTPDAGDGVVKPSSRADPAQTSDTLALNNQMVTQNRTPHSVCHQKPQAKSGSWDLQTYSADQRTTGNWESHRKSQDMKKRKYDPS
CASP6 VEID inh: inhibitors of human caspase-6. P55212. purified caspase-6, Z-VEID-R110 cleavage fluorescence. inhibition, % at 12.5 µM. 350,000 tested, 0.53% active. AID 686996;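 active = mean inhibition across replicates at least about 35%, with every replicate also reaching that limit, limit read from the data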;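 note: 0% = median of neutral control wells and 100% = no fluorescence left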
Active calls of the source: *; . = no result given.

SMILES | RAD54 branch | N-glyco inh | MLL AF4-AF9 inh | RAD52 inh | CASP6 VEID inh
O=C(O)c1cc(S(=O)(=O)N2CCN(S(=O)(=O)c3ccc4ccccc4c3)CC2)ccc1Br | 0 | 1 | -3 | -18 | 40*
C=C(C)C(=O)Nc1cccc(C2=NOC3(C2)C[C@H](C(N)=O)N(C(=O)c2ccccc2C(=O)c2ccccc2)C3)c1 (some centres undefined) | 0 | -1 | -6 | -1 | 63*
CC[n+]1ccc(/C=C2\Sc3ccccc3N2CCCS(=O)(=O)[O-])c2ccccc21 | -12 | 1 | 0 | -49 | 1
Cc1ccc(S(=O)(=O)N[C@@H]2CC[C@@H](CC(=O)NCCN3CCCCC3)O[C@H]2CO)cc1 | 5 | . | 0 | 10 | -8
O=c1[nH]c2ccc(Br)cc2c(-c2ccccc2)c1N1CCOCC1 | 8 | 3 | 25* | 3 | 0
C=CCNC(=O)/C(C#N)=C/c1c(C)nn(-c2ccc(Cl)cc2)c1Cl | . | 26* | -1 | -10 | -2
CN(C)C(=O)C[C@@H]1CC[C@@H]2[C@H](COC[C@H](O)CN2C(=O)c2ccncc2)O1 | 2 | . | 8 | 70* | 1
Cc1ccc(N(C(=O)c2csnn2)C(C(=O)NC2CCCCC2)c2ccccn2)c(C)c1 (centres undefined) | -9 | 1 | 0 | -2 | .
CCOC(=O)c1cc([N+](=O)[O-])cc([N+](=O)[O-])c1Sc1ncnc2nc[nH]c12 | . | 99* | -5 | -11 | 16
C[C@@H]1CCCCO[C@@H](CN(C)C)[C@H](C)CN([C@@H](C)CO)C(=O)c2cc(NC(=O)Nc3ccc(C(F)(F)F)cc3)ccc2O1 | 6 | . | 1 | 53* | -6
Cc1cccc(S(=O)(=O)N2CC[C@@H]3[C@H]2c2cc(C#Cc4cccc(F)c4)ccc2N[C@@H]3CO)c1 | 4 | . | -3 | -4 | 0
C[C@H]1CN([C@@H](C)CO)C(=O)Cc2cc(N(C)C)ccc2O[C@@H]1CN(C)Cc1ccc(Oc2ccccc2)cc1 | -20 | . | 26* | 23 | -1
CCNC(=O)C[C@H]1CC[C@H]2[C@@H](COC[C@@H](O)CN2C(=O)C2CCOCC2)O1 | 0 | . | -2 | -59 | -1
CCC(CO)Oc1cc(NC(=O)c2ccc(F)cc2)c2ncn(C(C)C)c2c1 (centres undefined) | 2 | -1 | -10 | -6 | -1
CC(C)NC(=O)N[C@H]1CC[C@H](CCNS(=O)(=O)c2ccc(Cl)cc2)O[C@@H]1CO | 2 | . | -1 | -3 | -1
O=S(=O)(c1ccc(F)cc1)N1CCCCN2[C@@H](CO)[C@@H](c3ccc(-c4ccccc4F)cc3)[C@@H]2C1 | 2 | . | 0 | 60* | -2
CC(C1SC(=S)NC1=O)C1SC(=S)NC1=O (centres undefined) | -6 | -1 | -3 | -430 | 68*
C[C@@H]1CCCCO[C@@H](CN(C)Cc2ccc3c(c2)OCO3)[C@H](C)CN([C@@H](C)CO)C(=O)c2cc(NC(=O)CCC(F)(F)F)ccc2O1 | -9 | . | -1 | 19 | -2
CC(=O)c1ccc(NC(=O)C[n+]2cccc(C)c2)cc1 | -9 | 0 | -1 | 3 | -17
Cc1cc(OC(F)F)ccc1NC(=S)NCCc1ccccc1 | -18 | -2 | 2 | -4 | 2
COCCNC(=O)C[C@H]1CC[C@H]2[C@@H](COc3ccc(NC(=O)Nc4ccccc4)cc3C(=O)N2C)O1 | -1 | . | -1 | -3 | 0
CO[C@H]1CN(C)C(=O)c2ccc(NC(=O)c3nc4ccccc4s3)cc2OC[C@H](C)N(Cc2cncnc2)C[C@H]1C | 1 | . | 8 | 5 | 0
COc1ccc2c3c(n(C)c2c1)[C@H](CO)N(CC1CC1)CC31CCN(C(=O)c2ccc(F)cc2)CC1 | . | . | 1 | -37 | -2
CCOc1cc(-c2sc(Nc3ccc(CC)cc3)n[n+]2-c2ccccc2)ccc1OC | 3 | 2 | 27* | -12 | 1
CC(C)(C)S(=O)(=O)N1C[C@H]2CC/C=C\C/C(c3ccccc3)=C\2[C@@H]1CCO | 1 | 38* | -3 | -4 | 1
Cc1ccccc1NC(=O)Nc1ccc2c(c1)C(=O)N(C)[C@H]1CC[C@@H](CC(=O)O)O[C@@H]1CO2 | -10 | . | . | . | .
N#Cc1cccc2c1-c1ccccc1/C2=N/NC(N)=S | . | 7 | . | . | .
CN1C(=O)CC(Sc2ccccc2C(=O)O)C1=O (centres undefined) | 2 | 4 | 2 | 4 | 35*

Compound activity deposited in PubChem BioAssay by Broad Institute.
